From PubChem BioAssay (NCATS)
Values without a mark were called inactive. Inconclusive results are not listed. Entries that show only a call come without a potency. Active and inactive are the calls of the source. Calls follow the shape of the dose curve; as a rule, active = well fitted curve in the direction sought with a large enough effect; inconclusive = small, poorly fitted or top-dose-only effect, or another doubt; inactive = no such curve, though single readings can be large; an effect the other way counts as inactive or inconclusive.

Columns and labels:
[1] = target: Glutathione peroxidase 1 (Homo sapiens) (UniProt P07203); assay: Primary qHTS Assay for Inhibitors of Recombinant Selenoprotein Glutathione Peroxidase 1 (GPX1) (AID 1845191); also: nearly all actives have a fitted effect of over 65% in size
Sequence of Glutathione peroxidase 1 (Homo sapiens) (P07203 whole entry, looked up): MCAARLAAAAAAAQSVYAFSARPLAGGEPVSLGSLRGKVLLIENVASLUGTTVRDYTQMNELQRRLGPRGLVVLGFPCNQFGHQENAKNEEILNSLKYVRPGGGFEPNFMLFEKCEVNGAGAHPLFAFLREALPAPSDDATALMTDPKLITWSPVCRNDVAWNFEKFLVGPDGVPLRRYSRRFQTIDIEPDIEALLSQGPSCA
Method in brief: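 GPX1 10 nM, GR 100 nM, GSH 1 mM, NADPH 0.5 mM, CHP 0.5 mM (final). 30-min cpd preincubation, RT. Ex340/Em450 read t=0, t=15 min.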

[2] = target: Phospholipid hydroperoxide glutathione peroxidase GPX4 (Homo sapiens) (UniProt P36969); assay: Primary qHTS Assay for Inhibitors of Recombinant Selenoprotein Glutathione Peroxidase 4 (GPX4) (AID 1845192); also: nearly all actives have a fitted effect of over 65% in size; as to activity change, negative = inhibition: series mostly up to about 50 µM
Sequence of Phospholipid hydroperoxide glutathione peroxidase GPX4 (Homo sapiens) (P36969 whole entry, looked up): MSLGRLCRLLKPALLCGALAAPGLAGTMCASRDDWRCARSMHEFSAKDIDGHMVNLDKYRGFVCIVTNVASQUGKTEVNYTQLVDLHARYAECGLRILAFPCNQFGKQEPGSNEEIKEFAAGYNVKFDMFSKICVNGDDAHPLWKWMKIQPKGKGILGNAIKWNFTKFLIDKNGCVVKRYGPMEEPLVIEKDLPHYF
Method in brief: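 qHTS, GR-coupled: GPX4 200 nM + cpd 30 min RT → GSH 1 mM, NADPH 0.5 mM, GR 100 nM → CHP 0.5 mM start; fluor 340/450 at t0 and t15 min; no-enzyme wells as control.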

[3] = target: Luciferin 4-monooxygenase (Photinus pyralis) (UniProt P08659); assay: Primary firefly luciferase (FLuc) qHTS assay for identification of artifact compounds. (AID 1845220); also: nearly all actives have a fitted effect of over 60% in size; as to activity change, negative = inhibition: series mostly up to about 54 µM
Method in brief: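 In this counter-screen for luciferase artifacts, test compounds met substrate (10 uM each luciferin and ATP) before 10 nM enzyme started the reaction. Light output was measured 5 min later.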

[4] = Primary fluorescence-based thiol-reactive (MSTI) qHTS assay for identification of artifact compounds. (AID 1845221); also: nearly all actives have a fitted effect of over 65% in size; also: potency is read from the fitted curve at half-maximal effect;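 as to activity change, negative = thiol reactive: series mostly up to about 54 µM; thiol-reactive compounds lower the probe fluorescence signal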
Method in brief: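 MSTI probe at 4 uM final in 2% DMSO/PBS pH 7.4; compounds, 1 h at room temperature in dark. Fluorescence Ex/Em 525/598 nm, normalised to Acetyl-MSTI and MSTI, fitted to 4-parameter Hill.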

[5] = system: Nanoluciferase (engineered Oplophorus gracilirostris luciferase); assay: Primary Nanoluciferase (NLuc) qHTS assay for identification of artifact compounds. (AID 1845222);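 also: NLuc secreted into diluted conditioned medium of S16 cells; series mostly up to about 54 µM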
Method in brief: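 Using secreted nanoluciferase in S16 culture medium (0.22 um filtered, 1:55 dilution), compounds were preincubated 15 min at RT. Signal was generated with Nano-Glo reagent (1:100) over 5 min.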

Cc1cc(C(=O)N2CCCCc3ccccc32)ccc1CNC(=O)N1CCC[C@H]1C(=O)N(C)C
Potency [1]: inactive | Potency [2]: inactive | Potency [3]: inactive | Potency [4]: inactive | Potency [5]: inactive

CC(=O)OCC1(O)CCC2C(COC3OC(CO)C(O)C(O)C3OC(=O)/C=C/c3ccc(O)cc3)=COC(OC(=O)CC(C)C)C21 (stereo not drawn)
Potency [1]: inactive | Potency [2]: inactive | Potency [3]: inactive | Potency [4]: inactive | Potency [5]: inactive

COc1cc([C@H]2c3cc(O)c(OC)cc3C[C@@H](CO[C@@H]3O[C@H](CO)[C@@H](O)[C@H](O)[C@H]3O)[C@@H]2CO)ccc1O
Potency [1]: inactive | Potency [2]: inactive | Potency [3]: inactive | Potency [4]: 8.22 µM (active) | Potency [5]: inactive

O=C(O)c1cc(I)ccc1NC(=O)[C@H](Cc1ccccc1)NCc1ccccc1
Potency [1]: inactive | Potency [2]: inactive | Potency [3]: inactive | Potency [4]: inactive

CN(C)c1ccc2c(c1)OC(N)=C(C#N)C2c1cccc(C(F)(F)F)c1 (stereo not drawn)
Potency [1]: inactive | Potency [2]: inactive | Potency [3]: inactive | Potency [4]: 2.12 µM (active) | Potency [5]: inactive

O=C(CCc1ccccc1)N1CCC(O)(Cn2cnc3cc(Cl)ccc3c2=O)CC1
Potency [1]: inactive | Potency [2]: inactive | Potency [3]: inactive | Potency [4]: inactive | Potency [5]: inactive

C[C@@H]1CC[C@]2(C(=O)OC3OC(CO)C(O)C(O)C3O)CC[C@]3(C)C(=CCC4[C@@]5(C)CC[C@H](O)[C@](C)(C(=O)O)C5CC[C@]43C)C2[C@]1(C)O (stereo partly drawn)
Potency [1]: inactive | Potency [2]: inactive | Potency [3]: inactive | Potency [4]: inactive | Potency [5]: inactive

CC(C)C(NC(=O)c1ccc2ccccc2n1)C(=O)NC(CC(=O)O)C(=O)COc1c(F)cccc1F (stereo not drawn)
Potency [1]: inactive | Potency [2]: inactive | Potency [3]: inactive | Potency [4]: inactive

CCOc1ccc2nc(SCCN3CCOCC3)[nH]c2c1
Potency [1]: inactive | Potency [2]: inactive | Potency [3]: inactive | Potency [4]: inactive | Potency [5]: inactive

Cc1oc2ccccc2c1CNC(=O)NCc1cccs1
Potency [1]: inactive | Potency [2]: inactive | Potency [3]: inactive | Potency [4]: inactive

C=C1C[C@]23C[C@H]1CC[C@H]2[C@]1(C)CCC[C@@](C)(C(=O)O)[C@H]1[C@@H]3C(=O)O
Potency [1]: inactive | Potency [2]: inactive | Potency [3]: inactive | Potency [4]: inactive | Potency [5]: inactive

C[C@@H]1O[C@@H](O[C@H]2[C@H](OC(=O)[C@]34CCC(C)(C)C[C@H]3C3=CCC5[C@@]6(C)C[C@H](O)[C@H](O[C@@H]7O[C@H](CO)[C@@H](O[C@H]8OC[C@](O)(CO)[C@H]8O)[C@H](O)[C@H]7O)[C@@](C)(CO)C6[C@H](O)C[C@@]5(C)[C@]3(C)C[C@H]4O)OC[C@H](O)[C@@H]2O)[C@H](O)[C@H](O)[C@H]1O[C@@H]1OC[C@@H](O)[C@H](O[C@@H]2OC[C@](O)(CO)[C@H]2O)[C@H]1O (stereo partly drawn)
outcome [1]: inactive [at 9.52 µM] | outcome [2]: inactive [at 9.73 µM] | outcome [3]: inactive [at 11.6 µM] | activity change, negative = thiol reactive [4]: 502% [at 11.5 µM] | activity, negative = inhibition [5]: 3.67% [at 11.6 µM]

CC(C)C(CO)Nc1nc(Nc2ccc(C(=O)O)c(Cl)c2)c2ncn(C(C)C)c2n1 (stereo not drawn)
Potency [1]: inactive | Potency [2]: inactive | Potency [3]: inactive | Potency [4]: inactive

C/C=C/C=C/[C@@H]1O[C@](O)([C@H](CC)C(=O)NC/C=C/C=C(\C)[C@@H](OC)[C@@H](C)C2OC(/C=C/C=C/C=C(\C)C(=O)c3c(O)cc[nH]c3=O)[C@H](O)[C@@H]2O)[C@H](O)[C@H](O)C1(C)C (stereo partly drawn)
Potency [1]: inactive | Potency [2]: inactive | Potency [3]: inactive | Potency [4]: inactive | Potency [5]: inactive

CCOCCOC(=O)/C=C/c1ccc(OC)cc1
Potency [1]: inactive | Potency [2]: inactive

COC(=O)C[C@H]1[C@]2(C)C3=C(C)[C@H](c4ccoc4)C[C@H]3O[C@@H]2[C@H](OC(C)=O)C2[C@](C)(C(=O)OC)C=CC(=O)[C@@]21C (stereo partly drawn)
Potency [1]: inactive | Potency [2]: inactive | Potency [3]: inactive | Potency [4]: 13 µM (active) | Potency [5]: inactive

CC(=O)OC1C[C@@]2(C)[C@@H](CC[C@@H](C)[C@]23Cc2c(O)cc4c(c2O3)CNC4=O)C(C)(C)[C@@H]1O (stereo partly drawn)
Potency [1]: inactive | Potency [2]: inactive | Potency [3]: inactive | Potency [4]: inactive | Potency [5]: inactive

CC1=C(C)C(=O)OC(C(C)C2CCC3C4CC=C5CC(OC6OC(COC7OC(CO)C(O)C(O)C7O)C(O)C(O)C6O)CC(O)C5(C)C4CCC23C)C1 (stereo not drawn)
Potency [1]: inactive | Potency [2]: inactive | Potency [3]: inactive | Potency [4]: inactive | Potency [5]: inactive

CC1OC(OC2C(O)C(OC3CCC4(C)C(CCC5(C)C4CC=C4C6CC(C)(COC7OC(CO)C(O)C(O)C7O)CC(O)C6(C)CCC45C)C3(C)C)OC(C(=O)O)C2O)C(O)C(O)C1OC1OCC(O)C(O)C1O (stereo not drawn)
Potency [1]: inactive | Potency [2]: inactive | activity change, negative = inhibition [3]: 0.0325% [at 11.6 µM] | activity change, negative = thiol reactive [4]: 24.3% [at 11.5 µM] | activity, negative = inhibition [5]: -3.08% [at 11.6 µM]

CC(C)=CCC/C(C)=C/CO[C@@H]1O[C@H](CO)[C@@H](OC(=O)/C=C/c2ccc(O)cc2)[C@H](O[C@@H]2O[C@@H](C)[C@H](O)[C@@H](O)[C@H]2O)[C@H]1O
Potency [1]: inactive | Potency [2]: inactive | Potency [3]: inactive | Potency [4]: inactive | Potency [5]: inactive

COC1C(=O)CCC2(CO2)C1(O)C1(C)OC1CC=C(C)C (stereo not drawn)
Potency [1]: inactive | Potency [2]: inactive | Potency [3]: inactive | Potency [4]: 11.9 µM (active) | Potency [5]: inactive

CC(=O)O[C@H]1[C@@H](O)[C@H](O[C@H]2[C@@H]3C=CO[C@@H](O[C@H]4O[C@@H](CO)[C@H](O)[C@@H](O)[C@@H]4O)[C@@H]3[C@@]3(CO)O[C@@H]23)O[C@@H](C)[C@@H]1OC(=O)/C=C/c1ccccc1
Potency [1]: inactive | Potency [2]: inactive | Potency [3]: inactive | Potency [4]: 7.93 µM (active) | Potency [5]: inactive
